V-ATPase pH = regulators of yeast V-ATPase proton pumping, primary screen, pHLuorin cytosolic pH fluorescence. S. cerevisiae. actives 0.37% (n = 350,000). AID 504577, 2011. response, % at 10 µM; in the data active = response mostly above about 7.3%, no sharp cut-off; inactive = mostly below about 5.4%; note: actives read high
tim23-1 inh = growth inhibitors of tim23-1 mutant yeast, primary screen, luminescence, uHTS | S. cerevisiae tim23-1 growth, BacTiter-Glo luminescence, 24 h | inhibition, % at 20 µM | actives 1.3% (n = 330,000) | AID 463212, 2010;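 active = growth inhibition of the mutant yeast at or above 50%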;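 note: temperature-sensitive mutant grown at 25 °C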
NLRP3 yeast inh = NALP3 inflammasome inhibitors in reconstituted yeast, primary screen, luminescence, uHTS | Yeast reconstituted NLRP3/ASC/caspase-1, beta-gal luminescence, 24 h | inhibition, % at 10 µM | actives 0.39% (n = 330,000);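 active = inhibition of 50% or more; inactive = inhibition below 50%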
TIM10 inh = growth inhibitors of isogenic TIM10 control yeast, primary screen, counter-screen for tim10-1 yeast inhibitor project, luminescence, uHTS; S. cerevisiae TIM10 strain growth, BacTiter-Glo luminescence, 24 h; inhibition, % at 10 µM; actives 1.4% (n = 330,000);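 active = inhibition of 40% or more at the single tested concentration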;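 note: wild-type TIM10 isogenic control strain grown at permissive 25 °C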
NALP1 yeast inh = NALP1 inflammasome inhibitors in reconstituted yeast, colorimetric, S. cerevisiae, triplicate retest | S. cerevisiae NALP1/ASC/caspase-1 growth, X-gal OD620, 72 h | inhibition, % at 10 µM | actives 0.61% (n = 280,000) | AID 2071, 2009; in the data active = inhibition mostly above about 24%, no sharp cut-off; inactive = mostly below about 32%
tim10-1 inh = growth inhibitors of tim10-1 mutant yeast, primary screen, luminescence, uHTS; inhibition, % at 20 µM; S. cerevisiae tim10-1 ts strain growth, BacTiter-Glo, 24 h; actives 2.2% (n = 330,000);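 active = inhibition of at least 40%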;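 note: mutant grown at 25 °C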
NALP3 yeast conf = NALP3 inhibitors retested in yeast, confirmation, luminescence, single concentration; shares compounds with NLRP3 yeast inh; inhibition, % at 10 µM; yeast expressing human NALP3; actives 81% (n = 1,300); in the data active = inhibition above about 48%
Of the large screens only hits and unclear results are named; the others gave an inactive call (follow-up assays come after a bar, where shown). Most compounds without a hit are left out; they make up all but 4.2% or so of the library.

O=C1/C(=C\c2ccc(Cl)cc2Cl)N2CCC1CC2	none
O=P(c1ccccc1)(c1ccccc1)N1CCCCC1	none
C[C@]12CCC(=O)C=C1C=CC1C2CC[C@]2(C)C(=O)CCC12 (stereo partly drawn)	NLRP3 yeast inh 50.0 (no result: NALP1 yeast inh) | NALP3 yeast conf 57.2
CC1=NOC2(C)Nc3ncnn3C(c3ccccc3)C12 (stereo not drawn)	NALP1 yeast inh 35.6
Cc1nc(C)c(C(=O)NN=Cc2ccc(N(CCCl)CCCl)cc2)s1	none (no result: tim23-1 inh, NLRP3 yeast inh, TIM10 inh, NALP1 yeast inh, tim10-1 inh)
COC(=O)C1=C(c2ccc(F)cc2F)C[C@@H]2CC[C@H]1N2C	none (no result: NALP1 yeast inh)
CCOC(=O)C1(CCc2ccccc2)CCN(Cc2csc(C(C)=O)c2)CC1	NALP1 yeast inh 27.2
CC(=O)[C@H]1CC[C@H]2[C@@H]3CC[C@H]4C[C@H](O)CC[C@]4(C)[C@H]3C(=O)C[C@]12C	none
CCN1CCN(Cc2cc(Br)ccc2O)CC1	NALP1 yeast inh 43.0
Cc1cccc(N2C(=O)NC(=O)/C(=C/c3ccc([N+](=O)[O-])o3)C2=O)c1	NALP1 yeast inh 48.3 (no result: V-ATPase pH, tim23-1 inh, NLRP3 yeast inh, TIM10 inh, tim10-1 inh)
CC1([N+](=O)[O-])COP(=O)(Nc2ccc(Cl)cc2)OC1 (stereo not drawn)	none (no result: tim23-1 inh, NLRP3 yeast inh, TIM10 inh, NALP1 yeast inh, tim10-1 inh)
O=C1NC(=S)N(c2ccc(F)cc2)C(=O)/C1=C\c1ccoc1	none (no result: tim23-1 inh, NLRP3 yeast inh, TIM10 inh, tim10-1 inh)
O=C1/C(=C\c2cc3c(cc2Cl)OCO3)N2CCC1CC2	NALP1 yeast inh 44.6
CCN1CCN(CC(c2ccccc2)c2ccccc2)CC1	none
Cc1ccc(C)c(Cn2c(C(=O)O)c(C=O)c3ccccc32)c1	NALP1 yeast inh 27.5
CCCCCn1c(NC(=O)c2ccco2)c(C(=O)OCC)c2nc3ccccc3nc21	V-ATPase pH 10.9
Nc1c2c(nc3sc4c(c13)CCCC4)CCCCC2	NALP1 yeast inh 54.3
O=C(c1ccccc1)C(CN1CCCC1)c1ccccc1 (stereo not drawn)	NALP1 yeast inh 94.2 (no result: tim23-1 inh, NLRP3 yeast inh, TIM10 inh, tim10-1 inh)
C[C@@H]1CN([C@H](C)CO)C(=O)c2c(c3ccccc3n2C)-c2ccccc2CO[C@H]1CN(C)Cc1ccc2c(c1)OCCN2C	none (no result: tim23-1 inh, NLRP3 yeast inh, TIM10 inh, NALP1 yeast inh, tim10-1 inh)
Cc1ccc(N2C(=O)NC(=O)/C(=C\c3ccoc3)C2=O)cc1	V-ATPase pH 5.9
CC(=NCc1ccco1)c1c(O)n(Cc2ccccc2)c(=O)[nH]c1=O	none
CC(C)(C)N1Cc2ccccc2C1=N	NALP1 yeast inh 42.9 (no result: V-ATPase pH)
O=C(OC1CC2CCC(N2)C1C(=O)O)c1ccccc1 (stereo not drawn)	none (no result: NALP1 yeast inh)
O=C1/C(=C/c2cc3c(cc2Cl)OCO3)N2CCC1CC2	NALP1 yeast inh 46.8 (no result: V-ATPase pH)
CN1C(=O)/C(=C/c2ccc(Cl)s2)C(=O)NC1=S	V-ATPase pH 25.1 (no result: tim23-1 inh, NLRP3 yeast inh, TIM10 inh, tim10-1 inh)
O=Cc1c(C(=O)O)n(Cc2ccccc2F)c2ccccc12	none
Cc1ccc([C@@H]2C[C@H]3[C@@H](CN2S(=O)(=O)c2ccc(Cl)cc2)C(=O)C[C@@H](c2ccccc2F)N3S(=O)(=O)c2ccc(C)cc2)cc1	none (no result: tim23-1 inh, NLRP3 yeast inh, TIM10 inh, NALP1 yeast inh, tim10-1 inh)
CCOC(=O)C1(CCc2ccccc2)CCN(Cc2cccc3cnccc23)CC1	none
CN(C)c1ccc(/C=C/[N+](=O)[O-])cc1	NALP1 yeast inh 79.5
CN(C)c1ccc2c(c1)N=C(c1ccco1)OP2(=S)N1CCOCC1 (stereo not drawn)	none
C[C@]12CCC(=O)C=C1C=C[C@@H]1[C@@H]2CC[C@@]2(C)[C@H]1CC[C@@]2(O)CCC(=O)O	none (no result: NALP1 yeast inh)
Cc1ccc(C2=NCC(=O)Nc3ccc(Br)cc32)cc1	none
CC1(C)COC(Nc2ccc(Cl)cc2)=N1	NALP1 yeast inh 40.7
CN1C(=O)/C(=C\c2ccc(N3CCCCCC3)cc2)C(=O)NC1=S	none
CC1CCC/C=C/C2CC(O)CC2C(O)/C=C/C(=O)O1 (stereo not drawn)	NALP1 yeast inh 40.0
COc1cccc(CC(=O)N(C)C2CCCN(Cc3ccccc3F)C2)c1 (stereo not drawn)	none

Bioassay records: PubChem BioAssay, several laboratories
